{"source": "ChEMBL document CHEMBL1961873", "about": "“Compounds: GSK PKIS; Assays: Nanosyn kinase panel” (2012);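 note: listed percent inhibition of PRKG1 is a mean value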", "data": [{"biological_target": "T1, cGMP-dependent protein kinase 1 (Homo sapiens) (UniProt Q13976)", "T1 sequence (whole entry)": "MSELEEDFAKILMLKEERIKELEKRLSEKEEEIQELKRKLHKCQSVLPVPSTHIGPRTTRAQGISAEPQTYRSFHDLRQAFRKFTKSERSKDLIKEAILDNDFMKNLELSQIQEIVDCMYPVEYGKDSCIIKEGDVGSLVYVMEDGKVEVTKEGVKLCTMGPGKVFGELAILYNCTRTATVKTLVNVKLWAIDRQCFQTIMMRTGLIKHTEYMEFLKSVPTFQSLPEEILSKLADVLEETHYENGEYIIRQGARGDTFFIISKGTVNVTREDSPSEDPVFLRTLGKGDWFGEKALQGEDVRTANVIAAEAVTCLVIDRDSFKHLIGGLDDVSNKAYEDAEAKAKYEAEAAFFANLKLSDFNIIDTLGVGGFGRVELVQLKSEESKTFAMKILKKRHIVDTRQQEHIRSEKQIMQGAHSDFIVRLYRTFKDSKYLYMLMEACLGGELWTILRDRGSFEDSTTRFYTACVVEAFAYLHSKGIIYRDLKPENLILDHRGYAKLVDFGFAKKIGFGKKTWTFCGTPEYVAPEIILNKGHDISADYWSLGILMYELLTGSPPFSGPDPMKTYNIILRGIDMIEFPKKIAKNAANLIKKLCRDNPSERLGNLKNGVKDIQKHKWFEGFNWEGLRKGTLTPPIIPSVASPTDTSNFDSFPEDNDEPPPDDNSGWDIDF", "conditions": "at 1 µM", "units": {"inhibition": "%"}, "values": [{"molecule": "Fc1ccc(-c2nn3ccccc3c2-c2ccncc2)cc1", "inhibition": 5.24}, {"molecule": "COc1cc2c(cc1Nc1nc(Nc3ccsc3C(N)=O)c3cc[nH]c3n1)N(C(=O)CN(C)C)CCC2(C)C", "inhibition": 8.75}, {"molecule": "CN1CCC(n2cnc(-c3ccc(F)cc3)c2-c2ccnc(N)n2)CC1", "inhibition": 9.09}, {"molecule": "FC(F)(F)c1cccc(-c2nn3ncccc3c2-c2ccnc(Nc3ccc4c(c3)OCCO4)n2)c1", "inhibition": 2.81}, {"molecule": "CC1=C(C(=O)Nc2cc(Cl)c3[nH]ncc3c2)C(c2ccc(C(F)(F)F)cc2)CC(=O)N1", "note": "(stereo unspecified)", "inhibition": 67.9}, {"molecule": "CS(=O)(=O)CCNCc1ccc(-c2ccc3ncnc(Nc4ccc(OCc5ccccc5)c(C(F)(F)F)c4)c3c2)o1", "inhibition": 0.85}, {"molecule": "Nc1nc(-c2ccc(F)cc2)c(-c2ccc3ncccc3n2)s1", "inhibition": 4.97}, {"molecule": "COc1cc(Nc2nccc(Nc3ccc4c(C)n[nH]c4c3)n2)cc(OC)c1OC", "inhibition": 3.61}, {"molecule": "CN(C)CCOc1ccc(-c2nc(-c3ccncc3)c(-c3ccc4c(c3)CC/C4=N\\O)[nH]2)cc1", "inhibition": 6.12}, {"molecule": "CCn1c(-c2nonc2N)nc2c(C#CC(C)(C)O)ncc(OC3CCNCC3)c21", "inhibition": 77.4}, {"molecule": "[O-][S+]1CCN(Cc2ccc(-c3ccc4ncnc(Nc5ccc(OCc6cccc(F)c6)c(Cl)c5)c4c3)o2)CC1", "inhibition": 3.85}, {"molecule": "COc1ccc(-c2cc(-c3c[nH]nc3-c3ccccn3)ccn2)cc1", "inhibition": 5.45}, {"molecule": "Cc1ccc2c(-c3ccnc(Nc4ccccc4)n3)c(-c3ccc(F)cc3)nn2n1", "inhibition": 2.92}, {"molecule": "COc1ccc(-c2oc3ncnc(N)c3c2-c2ccc(NC(=O)Nc3cc(C(F)(F)F)ccc3F)cc2)cc1", "inhibition": 3.73}, {"molecule": "CCCN(CCS(C)(=O)=O)Cc1ccc(-c2ccc3ncnc(Nc4ccc(OCc5cccc(F)c5)c(Cl)c4)c3c2)o1", "inhibition": 1.47}, {"molecule": "CCn1c(-c2nonc2N)nc2c(C#CC(C)(C)O)nc(OC[C@H](N)c3ccccc3)cc21", "inhibition": 71.3}]}]}
